Assay results: the supplement of paper PMC11172423
Unmarked numbers belong to inactive results.

What follows are compounds tested on Falciformispora senegalensis CBS197.79 (assay: growth relative to untreated control; higher = less inhibition, active = 20 or less). Settings: 25 µM.
How it was run: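 Compound at 100 or 25 µM was applied for 7 days at 37 °C to hyphal fragments of M. mycetomatis MM55 or F. senegalensis CBS197.79 in 96-well plates. Fragments were suspended in colourless RPMI 1640 with L-glutamine and MOPS at 68–72% transmission at 660 nm, and viability was read with MTS (2 h, 490 nm) or resazurin (600 nm). Growth is reported as blank-corrected metabolic activity relative to the blank-corrected untreated growth control.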

SMILES | growth [%]
Cc1sc2c(c1C)C(c1ccc(Cl)cc1)=N[C@@H](CC(=O)OC(C)(C)C)c1nnc(C)n1-2 | 101
CN/C(=N\[N+](=O)[O-])NCc1cnc(Cl)s1 | 90.6
CC(F)c1ncnc(NCCc2ccc(OC(F)(F)F)cc2)c1Cl (stereo not drawn) | 90.5
CN(C)CCn1c(Nc2cc(Cl)cc(C(F)(F)F)c2)nc2cnc(NC3CCCC3)cc21 | 94.1
CNC(=O)c1cc(Cl)cc(C)c1NC(=O)c1cc(Br)nn1-c1ncccc1Cl | 93.3

Same assay, conditions: 100 µM

SMILES | growth [%]
CC(c1ccc(C(F)(F)F)nc1)S(C)(=O)=NC#N (stereo not drawn) | 90.7
CCN(CC)c1nc(C)cc(OP(=S)(OC)OC)n1 | 95.6
O=C1C=C(N(Cc2ccc(Cl)nc2)CC(F)F)CO1 | 89.3
C/C=C(\C)C(=O)O[C@H]1C[C@@H](OC(C)=O)[C@@]2(C(=O)OC)CO[C@H]3[C@@H](O)[C@@](C)([C@]45O[C@@]4(C)[C@H]4C[C@@H]5O[C@@H]5OC=C[C@@]54O)[C@H]4[C@]1(CO[C@]4(O)C(=O)OC)[C@@H]32 | 96.1
ClC1=C(Cl)[C@@]2(Cl)[C@H]3C[C@@H](Cl)[C@H](Cl)[C@H]3[C@@]1(Cl)C2(Cl)Cl | 78.3
CC1(C)C(/C=C(\Cl)c2ccc(Cl)cc2)C1C(=O)OC(C#N)c1ccc(F)c(Oc2ccccc2)c1 (stereo not drawn) | 93.3
CCOP(=S)(OCC)Oc1nc(Cl)c(Cl)cc1Cl | 69
CC(C)=CC1C(C(=O)OCN2C(=O)C3=C(CCCC3)C2=O)C1(C)C (stereo not drawn) | 100
